The campaign covered roughly 310,000 compounds. About 14,000 (4.5%) showed an effect of 50% or more. The effect is printed as a negative number. Shown is part of a subset that was picked to be rich in strong results.
Target: human ether-à-go-go-related gene (hERG) potassium channel (human, UniProt Q12809)
Assay: primary screen, population patch clamp on CHO cells stably expressing hERG; higher = less effect of the substance
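Also: peak tail current of the secondary pulse compared with the same well before compound.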

Chain of human ether-à-go-go-related gene (hERG) potassium channel (Q12809 whole entry, looked up): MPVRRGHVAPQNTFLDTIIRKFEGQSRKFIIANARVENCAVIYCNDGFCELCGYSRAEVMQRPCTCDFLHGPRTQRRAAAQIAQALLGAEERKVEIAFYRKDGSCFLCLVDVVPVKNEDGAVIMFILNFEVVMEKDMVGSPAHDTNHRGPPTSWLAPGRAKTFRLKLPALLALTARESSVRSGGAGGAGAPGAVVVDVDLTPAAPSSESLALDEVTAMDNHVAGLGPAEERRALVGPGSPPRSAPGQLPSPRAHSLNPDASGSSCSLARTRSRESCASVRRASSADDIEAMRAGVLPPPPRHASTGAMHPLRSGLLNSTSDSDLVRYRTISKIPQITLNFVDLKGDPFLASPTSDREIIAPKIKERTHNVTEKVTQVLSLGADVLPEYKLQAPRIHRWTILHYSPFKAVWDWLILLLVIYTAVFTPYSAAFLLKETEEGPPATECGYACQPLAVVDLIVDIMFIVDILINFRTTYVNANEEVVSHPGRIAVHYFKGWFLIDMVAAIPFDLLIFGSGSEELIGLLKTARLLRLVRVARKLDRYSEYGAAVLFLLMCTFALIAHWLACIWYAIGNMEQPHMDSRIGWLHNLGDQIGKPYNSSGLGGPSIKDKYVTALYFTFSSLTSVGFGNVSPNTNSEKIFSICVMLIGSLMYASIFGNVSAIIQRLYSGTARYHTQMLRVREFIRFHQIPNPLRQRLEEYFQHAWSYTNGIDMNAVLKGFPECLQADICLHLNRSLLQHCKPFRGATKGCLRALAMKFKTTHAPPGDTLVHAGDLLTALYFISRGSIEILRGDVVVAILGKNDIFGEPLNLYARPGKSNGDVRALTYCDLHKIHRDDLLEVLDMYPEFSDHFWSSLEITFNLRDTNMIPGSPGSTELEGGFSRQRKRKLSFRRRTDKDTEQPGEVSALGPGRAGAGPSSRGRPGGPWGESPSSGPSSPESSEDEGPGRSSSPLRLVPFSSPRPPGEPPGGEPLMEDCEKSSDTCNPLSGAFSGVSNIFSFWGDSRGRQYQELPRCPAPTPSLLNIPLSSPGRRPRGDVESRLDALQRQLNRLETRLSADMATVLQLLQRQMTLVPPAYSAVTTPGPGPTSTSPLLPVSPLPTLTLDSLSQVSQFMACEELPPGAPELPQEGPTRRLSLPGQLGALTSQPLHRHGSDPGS

Compound | hERG current change (%, negative = inhibition) at 10uM
COc1ccc2c(=O)c3c(=O)n(Cc4ccco4)c(-c4ccc(C)cc4)nc3oc2c1 | -53.3%
CCN(CC)c1ccc(C(=O)NC(=S)Nc2cc(S(=O)(=O)N3CCOCC3)ccc2-n2cncn2)cc1 | -7.1%
CCn1c(SCC(=O)Nc2ccc(N3CCOCC3)cc2)nnc1-c1ccc(OC)cc1 | -14.8%
COc1ccccc1NC(=S)N(CCCN1CCOCC1)Cc1cccs1 | -35.6%
COc1ccccc1-n1cnnc1SCC(=O)Nc1ncc(Cl)cc1Cl | -0.265%
O=C(N/C=C/c1ccccc1)Nc1ccc(Cl)cc1 | 10.3%
O=C(COC(=O)c1cccnc1Nc1cccc(C(F)(F)F)c1)NC1CCS(=O)(=O)C1 (stereo not drawn) | -16.1%
COc1ccc(N(CC(=O)NCCSCc2ccco2)S(=O)(=O)c2ccccc2)cc1 | -9.08%
CSc1nc(N(C)NC(=O)c2ccc(Cl)cc2)c2ccccc2n1 | 2.16%
COc1ccc(N2C(=O)/C(=C\c3ccco3)N=C2SCC(=O)NC(C)C)cc1Cl | 4.42%
Cc1cccc(NC(=O)c2ccc(-c3ccccc3[N+](=O)[O-])o2)c1 | -55.2%
CC1CCN(CCOc2ccccc2-c2ccccc2)CC1.O=C(O)C(=O)O | -58.6%
Cc1ccc(S(=O)(=O)N2CCC(C(=O)Nc3ccc(S(=O)(=O)N4CCCC4)cc3)CC2)cc1 | -10.6%
Cc1cccc(CSc2ccc3nnc(-c4ccccn4)n3n2)c1 | -75.7%
CC1CCCC(NC(=O)COC(=O)c2ccc3ncsc3c2)C1C (stereo not drawn) | -3.48%
COc1ccc(-c2ccnc3nc(-n4cccc4)nn23)cc1 | -14.7%
O=C(COc1ccccc1F)NC1CC1 | 0.681%
CCN=C(NCC)SC1CC(=O)N(c2ccc(OC)cc2)C1=O (stereo not drawn) | 0.718%
CC(C)CNC(=O)COC(=O)CCC(=O)c1ccc(F)cc1 | 6.45%
CC1CC1C(=O)OCC(=O)Nc1ccc2[nH]c(=O)[nH]c2c1 (stereo not drawn) | 2.94%
O=C(CSc1ccc(Br)cc1)NC1CCS(=O)(=O)C1 (stereo not drawn) | 5.33%

Source: publication PMC4336329 (PLoS ONE, 2015)
